Compounds without any hit were thinned out: in the full panel of roughly 79,000, 15% have a hit. A number with no mark means an inactive call. Activity calls are given as the source filed them. Cut-off read from the data, not from the text of the source: active = growth inhibition above about 70%; inactive = the rest.
Columns and labels:
[1] = NCI Yeast Anticancer Drug Screen. Data for the rad50 strain (AID 155);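 note: 0% = growth of vehicle-only cultures of the same strain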; details: S. cerevisiae rad50 strain growth inhibition; at 50.0 µM; hits give high values
Outline: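 Growth of the mutant yeast was measured after compound exposure and referenced to vehicle-treated cultures.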

[2] = NCI Yeast Anticancer Drug Screen. Data for the mec2-1 strain (AID 157); details: S. cerevisiae mec2-1 strain, at 50.0 µM, hits give high values
Outline: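 Each compound was tested on mec2-1 yeast, a strain altered in DNA damage repair or cell cycle control. Growth inhibition is reported relative to vehicle.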

[3] = NCI Yeast Anticancer Drug Screen. Data for the sgs1 mgt1 strain (AID 161);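 note: 0% = growth of cultures given vehicle only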; details: S. cerevisiae sgs1 mgt1 strain, at 50.0 µM, hits give high values
Outline: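 Read-out: growth inhibition vs vehicle controls. Cells: mutant yeast strain deficient in DNA damage repair.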

[4] = NCI Yeast Anticancer Drug Screen. Data for the cln2 rad14 strain (AID 165);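 note: 0% = growth equal to vehicle treated cultures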; details: S. cerevisiae cln2 rad14 strain, at 50.0 µM, hits give high values
Outline: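 Test compounds were added to cln2 rad14 yeast cultures; inhibition of growth was then determined by comparison with vehicle treatment.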

[5] = NCI Yeast Anticancer Drug Screen. Data for the bub3 strain (AID 167); details: S. cerevisiae bub3 mutant strain, at 50.0 µM, hits give high values
Outline: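 Whole-cell yeast assay. The mutant strain was incubated with compounds, and growth inhibition was determined by comparison with vehicle-treated cells.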

[6] = NCI Yeast Anticancer Drug Screen. Data for the mlh1 rad18 strain (AID 175); details: S. cerevisiae mlh1 rad18 strain growth inhibition; at 50.0 µM; hits give high values
Outline: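 Inhibition values reflect reduced growth of mutant yeast versus vehicle-treated controls following compound exposure; the mutations affect DNA damage repair.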

| Structure (SMILES) | growth inhibition [1] | growth inhibition [2] | growth inhibition [3] | growth inhibition [4] | growth inhibition [5] | growth inhibition [6] |
| --- | --- | --- | --- | --- | --- | --- |
| NC(=O)c1cn(Cc2ccccc2)c(=O)n1Cc1ccccc1 | 9.75% | 18.2% | -3.2% | 9.45% | 23.8% | 11.7% |
| COC(=O)c1cc([N+](=O)[O-])c(Br)s1 | 99.3% (active) | 99.6% (active) | 99.6% (active) | 99.5% (active) | 99.3% (active) | 99.3% (active) |
| C[C@]12CC[C@@H]3c4ccc(OS(C)(=O)=O)cc4CC[C@H]3[C@@H]1CC[C@@H]2OS(C)(=O)=O | 30.6% | -0.5% | 22.8% | 22.1% | 10.8% | 9.9% |
| Cc1onc(-c2c(F)cccc2Cl)c1C(=O)OCc1c(F)cccc1Cl | 6.8% | -2.15% | 20.9% | 11.5% | 25.1% | 24.5% |
| Nc1nc(SCc2ccccc2)c2ncn(Cc3ccccc3)c2n1 | 5.75% | -7.55% | -15.1% | 10.5% | -2.9% | 9.55% |
| CCOc1ccc(N2CC(=O)N3CCCC(c4ccccc4)N3C(=O)C2)cc1 (stereo unspecified) | -23.7% | -10.9% | 13.4% | 4.9% | 12.1% | 8.55% |
| O=C1C(n2ccc(=O)[nH]c2=O)CCN1CCCl (stereo unspecified) | 0.2% | 1.35% | 2.65% | -23.5% | 14.1% | 12.5% |
| Cn1c(=O)oc2cc(C(=O)CSC(=S)N3CCCCCC3)ccc21 | -18.3% | -33.1% | -17.6% | -14.8% | -4.8% | -7.6% |
| COc1ccc(CC(N)C(=O)OCCCl)cc1 (stereo unspecified) | 6.65% | -0.4% | 13.8% | 10% | 0.3% | 12% |
| Cc1cc(N(CCC#N)CCC#N)ccc1/C=C1/N=C(c2ccccc2)N(N)C1=O | -2.55% | 13.2% | 9.9% | 2.7% | 5.15% | -3.3% |
| CC1CCCCC1NC(=O)c1ccccc1 (stereo unspecified) | -12% | -10.6% | -5.2% | -34.8% | -13.7% | -3.1% |
| Cc1cc(Oc2cnc(=O)[nH]c2)cs1 | 27.1% | 22.4% | 19.9% | 1.7% | 12% | 10.9% |
| COc1cc(-c2[nH]ncc2CCCC(=O)Nc2ccccc2[N+](=O)[O-])ccc1O | 20.9% | -2.75% | -14.5% | 7.8% | -2.75% | 18.5% |
| O=S(=O)(/C=C/c1ccc(F)cc1)Cc1ccccc1 | -3.2% | -15.6% | 0.65% | 12.9% | -4% | 11.7% |
| CCOC(=O)c1c[nH]c2cc(Cl)ccc2c1=O | 3.85% | 30.5% | 9.65% | 7.9% | 15.3% | -12.9% |
| Nc1ccc(-c2c[nH]c(=O)c([N+](=O)[O-])c2)cc1 | 3.5% | -6.05% | -1.35% | -28.5% | 3.5% | -6.4% |
| Oc1cccc2ccc(Br)nc12 | -10.1% | 15.2% | 7.25% | 4.9% | 5.45% | -3.25% |
| CS/C(=C/c1ccc2ccccc2[n+]1C)N1CCN(C)CC1 | -3.3% | -1.25% | -8.15% | -12.9% | -3% | -0.2% |
| CN(C)Cc1cc(N=Nc2ccc(Cl)cc2)ccc1O | 26.9% | 7.3% | 19.4% | 14.8% | 36.5% | 46.3% |
| C[C@@H]1C[C@@H]2C(=O)N(c3ccccc3)C(=O)[C@@H]2c2[nH]c3ccc(Br)cc3c21 | 0.2% | -12.6% | 15.8% | 0.25% | -7.95% | -20.1% |
| Nc1nc(N)nc(CCC(Br)(Br)Br)n1 | 26.6% | 4.75% | 30.8% | 19.9% | 21.9% | 11.1% |

| Structure (SMILES) | growth inhibition [1] | growth inhibition [2] | growth inhibition [3] | growth inhibition [4] | growth inhibition [5] | growth inhibition [6] |
| --- | --- | --- | --- | --- | --- | --- |
| Oc1ccc(Cl)cc1C1=NC(/N=C\c2ccccc2)=NC(c2ccccc2)C1 (stereo unspecified) | -0.7% | -4.05% | -43% | -8.1% | -36.8% | -45% |
| C/C(=N\[N+](C)(C)C)c1ccc(C)c(C)c1 | 9.45% | -38% | -23.2% | 17.9% | -56.2% | -5% |
| O=C1NN=CN2C(=O)CCC12 (stereo unspecified) | 26.4% | 3.45% | 14.3% | 4.15% | 14.4% | -3.4% |
| NNC(=S)N/N=C(\c1nc2ccc(Cl)cc2[nH]c1=O)C(O)c1cccc([N+](=O)[O-])c1 (stereo unspecified) | 48.6% | 27.6% | 12% | -17.1% | 27.4% | -8.4% |
| Cc1ccc2c(c1)[n+]([O-])c1c3ccccc3[nH]c1[n+]2[O-] | 63.2% | 23% | 22.9% | 25.7% | 15.2% | 26.4% |
| O=C(c1ccc(F)cc1)c1ccc([N+](=O)[O-])cc1 | 8.85% | 8.1% | -1.7% | -19.9% | -14.1% | 12.1% |
| CCCCCCCCCCCOc1ccc(Cl)cc1Cl | 10.4% | 16.5% | 8.75% | -4.05% | 30.2% | 12.2% |
| CCCOC1NC(=O)Oc2ccccc21 (stereo unspecified) | -14.8% | -6.1% | -0.9% | -30.4% | -1.55% | 13.8% |
| CSC1(C(=O)O)C2CCC3C2CCC31 (stereo unspecified) | 12.7% | 16.1% | 9.95% | 26.9% | 51.2% | 41.5% |
| CCCC(N)C(=O)NC(Cc1c[nH]c2ccccc12)C(=O)O (stereo unspecified) | -23.9% | -6.65% | -12% | -0.3% | 0.9% | 2.05% |
| Nc1ncnc2c1nnn2C1C=CC(COS(N)(=O)=O)C1 (stereo unspecified) | 12.2% | 3.75% | 3.7% | -6% | 8.25% | 18.6% |
| CC1CC(N2CSC(=S)N(C3CC(C)CC(C)(C)C3)C2)CC(C)(C)C1 (stereo unspecified) | -17.2% | -16.2% | -4.55% | 9.5% | 3.9% | -0.4% |
| Nc1cc2c(C3OC(CO)C(O)C3O)[nH]nc2c(=S)[nH]1 (stereo unspecified) | 40.8% | 7.05% | 15.5% | 20.4% | 8.15% | 24.1% |
| CNC(=O)CCC(=O)O | -7.25% | -20.2% | -7.5% | -2.7% | -23.4% | -8.45% |
| O=[N+]([O-])c1ccc(N=NC(=S)NNc2ccccc2)cc1 | 38.9% | 0.65% | 39.5% | -3.35% | 20.2% | 23.5% |
| Cc1cc(N(CCC#N)CCC#N)ccc1N=Nc1cc(Cl)ccc1Cl | 18.8% | 16.8% | -8.55% | 13.2% | 42% | 16.6% |
| O=C1c2cn[nH]c2N=C(Nc2ccccc2)C1N=Cc1ccc([N+](=O)[O-])cc1 (stereo unspecified) | -32.6% | -45.2% | -13.8% | 12.5% | -24.3% | -17.9% |
| O=c1[nH][nH]c(=O)c2[nH]cnc12 | -11.9% | -8.2% | 29.1% | -62.6% | -6.3% | -10% |
| CC(=O)c1c2c(cc3c1CCC3)CCC2 | -15.4% | -47.2% | -20.1% | -26% | -21.7% | -0.8% |
| O=C1/C(=C/c2ccc(Cl)cc2)CCC1CNc1ccc(Cl)cc1 (stereo unspecified) | 17.1% | 0.25% | -15.6% | -2.8% | -16.2% | -43.1% |

From PubChem BioAssay (NCI)
